Inconclusive results are not listed. Unmarked numbers belong to inactive results. The source made the active and inactive calls. The call rests on the fitted dose curve.
On the % scale 0 is the no-effect control and ±100 the full control effect.

Sequence of Atrial natriuretic peptide receptor 2 (Homo sapiens) (P20594 whole entry, looked up): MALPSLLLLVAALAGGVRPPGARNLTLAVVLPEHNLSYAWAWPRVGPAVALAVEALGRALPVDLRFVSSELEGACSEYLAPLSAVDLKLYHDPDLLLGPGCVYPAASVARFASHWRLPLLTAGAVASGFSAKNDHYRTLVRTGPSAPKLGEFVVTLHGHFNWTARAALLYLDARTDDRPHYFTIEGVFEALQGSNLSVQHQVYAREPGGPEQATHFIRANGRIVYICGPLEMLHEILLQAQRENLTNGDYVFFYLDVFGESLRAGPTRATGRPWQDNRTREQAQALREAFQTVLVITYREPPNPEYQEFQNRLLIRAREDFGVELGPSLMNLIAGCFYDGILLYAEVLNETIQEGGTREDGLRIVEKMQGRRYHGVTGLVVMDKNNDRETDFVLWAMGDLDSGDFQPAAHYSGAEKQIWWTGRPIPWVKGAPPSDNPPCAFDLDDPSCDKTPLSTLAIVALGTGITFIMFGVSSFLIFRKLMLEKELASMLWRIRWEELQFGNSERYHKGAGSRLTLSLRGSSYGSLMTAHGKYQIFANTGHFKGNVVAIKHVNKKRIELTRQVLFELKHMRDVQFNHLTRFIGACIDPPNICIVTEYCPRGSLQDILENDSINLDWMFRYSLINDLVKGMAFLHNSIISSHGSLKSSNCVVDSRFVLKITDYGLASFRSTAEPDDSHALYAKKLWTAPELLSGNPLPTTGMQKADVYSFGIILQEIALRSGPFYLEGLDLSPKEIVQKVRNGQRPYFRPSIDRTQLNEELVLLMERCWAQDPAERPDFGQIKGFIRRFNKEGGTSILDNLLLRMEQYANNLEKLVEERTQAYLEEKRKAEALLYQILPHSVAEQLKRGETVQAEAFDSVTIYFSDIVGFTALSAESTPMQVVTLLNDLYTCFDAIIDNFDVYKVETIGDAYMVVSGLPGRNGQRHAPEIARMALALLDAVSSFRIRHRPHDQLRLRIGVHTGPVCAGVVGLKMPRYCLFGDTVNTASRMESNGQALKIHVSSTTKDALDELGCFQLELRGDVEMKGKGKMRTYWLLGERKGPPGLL

System in one assay: not listed separately
In words: Natriuretic polypeptide receptor (hNpr1) antagonism - Pilot counterscreen GloSensor control cell line (AID 1347045). Further: potency means the concentration at half of the fitted maximal effect. Particulars: HEK293 cGMP GloSensor cells, SNP-stimulated luminescence, 20 min; series mostly up to 38.3 µM; activity change, negative = inhibition: at the top concentration. The method, boiled down: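 HEK293 cells carrying the GloSensor cGMP sensor (GIP/pGS-40F) were loaded with 2% GloSensor reagent for 2 h, exposed to compounds for 30 min, and then stimulated with 50 uM sodium nitroprusside for 20 min at room temperature.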
For orientation: The purpose of a counterscreen is to sort out artefacts and off-target activity.
For the molecule `COc1ccc(Cc2nccc3cc(OC)c(OC)cc23)cc1OC`, the “activity change, negative = inhibition” value was -96.7%.
On the same count and under the same terms, to `O=c1c(-c2ccc(O)cc2)coc2cc(O)ccc12` belongs -11.5%.
On to `CC1(C)CCC2=C(O1)c1ccccc1C(=O)C2=O`, for which the Potency is 14.7 µM (active).

A further assay has as its target Atrial natriuretic peptide receptor 2 (Homo sapiens) (UniProt P20594). In words: Natriuretic polypeptide receptor (hNpr2) antagonism - Pilot subtype selectivity assay (AID 1347050). As to conditions: NPR2-expressing cells, cGMP antagonist-mode read-out; series mostly up to 38.3 µM; activity change, negative = inhibition: at the top concentration. The method, boiled down:
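HEK293 cells expressing hNpr2 and a GloSensor cGMP luciferase sensor, 1500/well, preloaded 2 h with 2% GloSensor reagent, compound 30 min, then 1 nM hNppC for 20 min. Antagonism from luminescence after versus baseline pre-read; LOPAC in 1:5 titrations.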
Turning to `CC(C)OC(=O)C(C)(C)Oc1ccc(C(=O)c2ccc(Cl)cc2)cc1`, the “activity change, negative = inhibition” value is -1.72%.
In the case of `O=c1cc(-c2ccc(O)cc2)oc2cc(O)cc(O)c12`, the “activity change, negative = inhibition” value was -14.6%.
On to `O=c1c(-c2ccc(O)cc2)coc2cc(O)ccc12`, for which the “activity change, negative = inhibition” value was -4.29%.

These data come from PubChem BioAssay (NCATS).
